Source: PubChem
Tg IFNy HTS: T. gondii growth inhibition under IFN-gamma; hit rate 3.8% among 69,000; activity change, negative = inhibition, % (test concentration not listed); Toxoplasma gondii growth in IFN-gamma-treated host cells; hits give low values; in the data active means activity change below about -70%, passing the limit was not always enough;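 further: host cells are HeLa cells infected with Toxoplasma gondii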
Hits are given with their value; – = inactive; ! = not active in a repeat. This excerpt belongs to a sample that is enriched for hits.

SMILES | Tg IFNy HTS
CCOc1cccc(-c2cccc(-n3cnnc3)c2)c1 | –
Cc1ccc(Nc2nc(-c3nnc(-c4ccc(C)cc4)o3)nc3ccccc23)cc1 | –
CC1CN(c2ncc(C(=O)OCc3ccccc3)c(C(F)(F)F)n2)CC(C)O1 (configuration not stated) | -116.0
C[C@@H]1CN([C@@H](C)CO)C(=O)c2cccc(NC(=O)Nc3ccc(F)cc3)c2O[C@H]1CN(C)S(=O)(=O)c1ccc(Cl)cc1 | –
Cc1ccccc1NC(=O)c1nnn(Cc2nc(-c3ccc(OC(C)C)cc3)oc2C)c1C | –
Cc1ccc(NC(=O)Cn2cncn2)c(Br)c1 | –
Cc1ccc(C(=O)N2C[C@@H]3COC[C@]3(COCC3CC3)C2)o1 | –
c1nc(NCC2CNCCOC2)c2ccsc2n1 (configuration not stated) | –
COc1cccc(-c2nc3c(s2)CN(S(=O)(=O)c2ccccc2C)CC3)c1 | -107
CNC(=O)c1ccc(Cn2nc(C3CCNCC3)n(-c3ccccc3)c2=O)o1 | –
O=C(c1ccccc1)c1ccccc1C(=O)c1ccccc1 | –
Cc1cc(C)n(C)c(=O)c1C(=O)Nc1ccc(-n2ccnc2C(C)C)cc1 | –
Cc1[nH]c(=O)[nH]c(=O)c1-c1ccc(C(C)N2CCCC2)cc1 (configuration not stated) | –
CN(C)C(=O)c1cnc2n1CCN(Cc1nccn1C)C2 | –
COC(=O)C1=C(C)NC(C)=C(C(=O)OCCCN2CCC(c3ccccc3)(c3ccccc3)CC2)[C@@H]1c1cccc([N+](=O)[O-])c1 | -87
O=S(=O)(c1ccc(F)cc1F)N1CCc2nc(-c3ccccc3)sc2C1 | –
O=C(O)CCC(=O)Nc1ccc(S(=O)(=O)N2CCCC2)cc1 | –
CC(C)Cc1cc(C(=O)Nc2ccc3c(c2)nc(C(C)C)n3C)n(C)n1 | –
CSc1cccc(NC(=S)N2CCCCC2CCN2CCOCC2)c1 (configuration not stated) | –
CCOc1ccc(-c2nc3c(s2)CN(S(=O)(=O)c2cccc(F)c2)CC3)cc1 | –
Cc1ccccc1C(=O)NCCc1sc(-c2ccc(Cl)cc2)nc1C | –
CC(=O)Nc1ccc(C(=O)N2CCC(C(=O)c3cnn4c(C)cc(C)nc34)CC2)cc1 | –
Cc1cc2c(cc1-c1nccn1CCc1nc(-c3cccnc3)no1)OCO2 | –
COc1ccc(S(=O)(=O)N(C)C[C@H]2OCCCC[C@H](C)Oc3ccc(NC(=O)Cc4ccccc4)cc3C(=O)N([C@@H](C)CO)C[C@H]2C)cc1 | –
Cc1cnc(N2CCCn3c(CN4CCCC4=O)nnc3C2)nc1 | –
SMILES | Tg IFNy HTS
Cc1ccc(-c2nnc(CNC(=O)Cc3ccc(F)cc3)o2)s1 | –
Cc1ccc2cc(CN(CCO)CCO)c(=O)[nH]c2c1 | –
C[C@H](CO)N1C[C@H](C)[C@@H](CN(C)Cc2ccccc2)Oc2c(NC(=O)Cc3cn(C)c4ccccc34)cccc2C1=O | -93
CN(C)CCN1CCOCC2(CCC(CN(C)Cc3ccco3)O2)C1 (configuration not stated) | –
Nc1nc2ccc(Cl)cc2c2nc(-c3ccco3)nn12 | –
O=C(COc1ccc(F)cc1)N1CCC2(CC1)Nc1ccc(Cl)cc1-n1cccc12 | -115
COC(=O)c1ccc(S(=O)(=O)NCc2csc3ccc(Cl)cc23)n1C | –
Cc1ncsc1C(=O)NC(Cc1cc(=O)[nH]c(-c2ccccn2)n1)c1ccc(F)cc1 (configuration not stated) | –
O=C(NCCc1csc(-c2ccc(F)cc2)n1)c1ccc(F)cc1 | -79.0
Cc1ncc(-c2ccncc2)c(C2CCN(C(=O)c3cnsc3)CC2)n1 | –
Fc1cccc(CN2CCN(Cc3cnc(-c4ccco4)nc3)CC2)c1 | –
O=C1CN(Cc2ccccc2)CC(=O)N1CCc1ccccc1 | –
Cc1ccc(-n2sc(=O)n(Cc3ccc(F)cc3)c2=O)cc1 | –
CN1C(=O)CC(c2ccccc2)C12CCN(C(=O)c1cscn1)CC2 (configuration not stated) | –
Cc1noc(C)c1CN1CC2(CCN(C(=O)N(C)C)C2)CC1=O (configuration not stated) | –
Cc1ccccc1NC(=O)c1nnn(Cc2nc(-c3ccccc3)oc2C)c1C | –
Cc1ccc(C(=O)Nc2ccc(-c3nc(Cn4cccn4)c(C)o3)cc2)cc1F | –
CS(=O)(=O)N1CCN(C2CCOCC2)CC(C(=O)O)C1 (configuration not stated) | -100
Cc1nn(S(=O)(=O)c2ccccc2)c(C)c1Cc1csc2ccc(Cl)cc12 | -89
O=C(N/N=C/c1ccc([N+](=O)[O-])o1)c1ccc(O)cc1 | -81.0!
Cc1cc(C)c2cc(C(=O)Nc3ccc(OC(F)(F)F)cc3)[nH]c2c1 | –
O=C(NCCc1csc(-c2ccc(F)cc2)n1)C12CC3CC(CC(C3)C1)C2 | –
COc1ccccc1C(=O)NCCc1sc(-c2ccc(F)cc2)nc1C | -107
CCC(=O)O[C@]1(C(=O)CO)CC[C@H]2[C@@H]3CCC4=CC(=O)CC[C@]4(C)[C@H]3CC[C@@]21C | –
Nc1cc(-c2cnc3ccccc3n2)c2cc[nH]c2n1 | -90
SMILES | Tg IFNy HTS
Fc1ccc2nc(CN3CCSCC3)cn2c1 | –
O=C(c1ccc[nH]1)N1Cc2nccn2CC(CN2CCCC2)C1 (configuration not stated) | –
Cc1nc(N)c2ccc(C3CCCCN3C(=O)c3ccccc3)nc2n1 (configuration not stated) | –
Cn1c(-c2ccc(Cl)cc2)cs/c1=N\C(=S)NCCc1ccccc1 | –
Cc1cc(C)cc(C(=O)N2CCC[C@@H]2C(=O)NCCc2csc(-c3ccccc3)n2)c1 | –
COc1ccccc1-c1nc(Cn2nnc(-c3nc(-c4cccc(F)c4)no3)c2C)c(C)o1 | –
COc1cccc(CC(=O)NCC2CCC(c3ccnc4cc(C)nn34)CC2)c1 (configuration not stated) | –
Cc1cc(CN2C[C@H]3CCC[C@@H](CN(C)C)[C@@H]3C2)nn1C | –
Cc1cnc(Nc2cccc(C3CCCN3C(=O)CCOc3ccccc3C)n2)s1 (configuration not stated) | –
FC(F)(F)C(OCc1nc(CCc2ccccc2)n[nH]1)c1ccccc1 (configuration not stated) | –
CC(=O)N1CC(=O)N(c2ccccc2)CC12CCN(CC1CCOCC1)C2 (configuration not stated) | -86
NC(=O)c1ccc(-c2nc(-c3ccc4c(c3)OCO4)c(-c3ccccn3)[nH]2)cc1 | –
COc1ccc(-c2nc3c(s2)CN(C(=O)Nc2ccc(C)c(C)c2)CC3)cc1 | -95
Cc1cccc(C(=O)Nc2c(C(=O)N3CCCC3)[nH]c3ccc(C)cc23)c1 | –
COc1ccc(S(=O)(=O)NCc2nc(-c3ccccc3)oc2C)cc1 | –
COc1ccc(S(=O)(=O)N(C)C[C@H]2OCCCC[C@@H](C)Oc3ccc(NC(=O)Cc4ccccc4)cc3C(=O)N([C@@H](C)CO)C[C@H]2C)cc1 | -102
Cc1nc(C2COCCN2C(=O)c2c(C)noc2C)cs1 (configuration not stated) | –
CN(C)S(=O)(=O)c1ccc2c(c1)cc(C(=O)NCc1ccccc1Cl)n2Cc1ccncc1 | -95
CCOc1ccc(NC(=O)C2CCN(C(C)=O)CC2)cc1 | –
CC(=O)NCCn1cnc(-c2ccccc2)c1CCn1cccn1 | –
CC(Cc1ccc2c(c1)OCO2)c1nc2cnccn2c1NCc1ccccc1 (configuration not stated) | –
